From PubChem
A selection: hits, their analogues and other compounds. The true share with any hit is near 3.4%.
FBW7 activator – human FBW7 E3 ligase activation, primary screen; normalized activity (activation), % at 26.1 µM; AID 1259310; AlphaScreen FBW7–phospho-cyclin E peptide binding, activator screen; Q969H0; hit rate 0.13% among 650,000; in the data active means normalized activity above about 1.9%;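 further: purified mutant Fbw7 with reduced substrate affinity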
GPR151 activ – activators of human GPR151; Q8TDV0; PathHunter beta-arrestin GPR151 cells, luminescence; activation, % at 11.2 µM; hit rate 1% among 650,000; AID 1508602; in the data active means activation above about 4.9%;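 further: 0% = median of compound wells and 100% = cells with positive control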
MITF primary – blocks human microphthalmia-associated transcription factor | AlphaScreen MITF homodimerization, bead proximity signal | inhibition, % at 2.6 µM | hit rate 0.91% among 650,000; in the data active means inhibition above about 50%;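 further: 0% = vehicle wells with protein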
Target sequence (O75030 whole entry, looked up): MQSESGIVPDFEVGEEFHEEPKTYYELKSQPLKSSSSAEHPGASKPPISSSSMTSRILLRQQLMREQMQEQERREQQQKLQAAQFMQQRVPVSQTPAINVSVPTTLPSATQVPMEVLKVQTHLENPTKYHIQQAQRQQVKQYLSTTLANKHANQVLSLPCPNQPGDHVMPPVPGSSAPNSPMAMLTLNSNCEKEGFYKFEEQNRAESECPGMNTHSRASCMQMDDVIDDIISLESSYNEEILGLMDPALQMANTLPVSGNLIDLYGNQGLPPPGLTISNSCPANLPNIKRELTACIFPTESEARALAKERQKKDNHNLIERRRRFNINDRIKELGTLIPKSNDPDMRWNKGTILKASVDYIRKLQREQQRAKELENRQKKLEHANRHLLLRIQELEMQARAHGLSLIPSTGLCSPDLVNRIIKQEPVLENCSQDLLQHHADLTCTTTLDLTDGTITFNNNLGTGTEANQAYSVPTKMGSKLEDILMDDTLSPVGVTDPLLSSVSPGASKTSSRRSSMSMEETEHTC
TEAD-YAP block – TEAD-YAP interaction inhibition. HEK-TIYL cells, TEAD-Gal4/YAP UAS-luciferase luminescence. inhibition, % at 9.12 µM. hit rate 1.4% among 640,000. AID 1259422; in the data active means inhibition above about 32%;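 further: 0% = median of test compound wells and 100% = reference inhibitor wells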
Numbers without * were called inactive.

SMILES | FBW7 activator | GPR151 activ | MITF primary | TEAD-YAP block
CCCCCCn1c(N2CCN(c3ccc(OC)cc3)CC2)nc2c1c(=O)[nH]c(=O)n2C | 0 | 0 | 11 | 0
COc1ccc(/C=N/Nc2nnc(Cc3ccccc3)c(=O)[nH]2)cc1OC | 0 | 0 | 15 | 4
Cc1ccc(-c2ncn(-c3ccc(Nc4ncc5cccc(-c6ccc(C)nc6)c5n4)cc3)n2)cn1 | 2.3* | 2 | 6 | 7
OCCNc1ncnc2scc(-c3ccccc3)c12 | 1 | 0 | 20 | 19
CCCOc1ccc(C2C(C(=O)OC)=CN(CCC)C=C2C(=O)OC)cc1 | 3.0* | 2 | 6 | -5
O=C1C2C3C=CC(C3)C2C(=O)N1c1ccc(Oc2ccccc2)cc1 (stereo not drawn) | 0 | 1 | 6 | -3
O=C(N/N=C\c1cc(Br)ccc1O)c1ccccn1 | -1 | 2 | 58* | -23
CC(Nc1c(-c2ccccc2)c(=O)c1=O)c1ccccc1 (stereo not drawn) | 0 | -2 | 0 | 40*
COc1ccc(CC(=O)Nc2cc3cc(-c4cn[nH]c4)ccc3cn2)cc1 | 0 | -2 | -5 | 96*
O=C(CNS(=O)(=O)c1ccccc1)OCC(=O)c1ccc(Cl)cc1Cl | 0 | 3 | -6 | -4
COc1ccccc1CNC(=O)CC1C(=O)NCCN1Cc1ccc(-c2ccccc2)cc1 (stereo not drawn) | 0 | 2 | -16 | 2
Cc1ccc(NC(=O)CSc2nc3ccccc3c(=O)n2NC(=O)c2ccc(F)cc2)cc1Cl | 1 | -4 | 9 | 57*
COc1ccccc1C1SCCN1S(=O)(=O)c1ccc([N+](=O)[O-])cc1 (stereo not drawn) | 4.4* | 1 | 2 | 6
CCCCCOc1ccc(OC(=O)c2ccc(-c3ccc(CCCCC)cn3)cc2)cc1 | 0 | 1 | 14 | -6
O=C(O)c1cccc2c1NC(c1cccc(Br)c1)C1CC=CC21 (stereo not drawn) | 0 | 1 | 24 | 8
O=[N+]([O-])c1ccc(NC2CCCCC2)nc1 | 0 | -1 | 0 | -3
CN(C)c1ccc(C2N(C)c3ccccc3N2C)cc1 | 0 | 0 | 8 | 47*
CC1=C(C(=O)NCCc2ccc(S(N)(=O)=O)cc2)C2(CCC(C)CC2)OC1=O (stereo not drawn) | 2.0* | -2 | 19 | -7
O=C(Nc1cccc(F)c1)Nc1ccnn1C1CCN(C(=O)C(=O)c2ccccc2)CC1 | 0 | 4 | -6 | -25
O=C(CN1C(=O)CSCC1=O)Nc1ccccc1 | 1 | -2 | 17 | -1
O=C(O)COc1ccccc1/C=N/Nc1nc2ccccc2s1 | 0 | -3 | 15 | -10
O=C(Nc1ccc(Cl)cn1)c1ccccc1[N+](=O)[O-] | 0 | 0 | -8 | 43*
Nc1nc2ccc(Cc3ccc4nc(N)sc4c3)cc2s1 | 0 | -1 | 10 | 41*
CC(C)C(=O)NC(c1ccccc1)c1ccc2cccnc2c1O (stereo not drawn) | -1 | -1 | 28 | 90*
CCCCC1(CC(=O)Nc2ccc(F)cc2)C(=O)N(c2ccccc2)N(c2ccccc2)C1=O | 1.9* | -1 | -10 | 3
SMILES | FBW7 activator | GPR151 activ | MITF primary | TEAD-YAP block
COc1ccc(NC(=O)CSc2nc3ccccc3c3nc(-c4ccc([N+](=O)[O-])cc4)nn23)c(OC)c1 | 0 | 0 | 6 | 1
Cc1ccc(-n2nc3c(c2NC(=O)c2ccc(Cl)c([N+](=O)[O-])c2)CS(=O)C3)c(C)c1 (stereo not drawn) | 0 | 0 | 2 | 14
CCOc1cc(/C=C2\C(=O)ON=C2c2ccccc2)ccc1OC | 0 | -1 | 58* | -10
CCn1c(=O)n(-c2ccccc2)c(=O)c2c3c(sc21)CN(C(C)=O)CC3 | 1 | 1 | 0 | 3
O=C(CSc1nnc(-c2ccc(F)cc2)c(-c2ccc(F)cc2)n1)NC1CCCC1 | 0 | 0 | 9 | 11
CC(C)CN1CCNC(=O)C1CC(=O)NCc1ccc(N2CCCC2=O)cc1 (stereo not drawn) | 0 | 0 | -3 | 6
CC(=O)Nc1ccc2c(c1)C(=O)N(c1cccc(OC(C)=O)c1)C2=O | 0 | 4 | -1 | -8
FC(F)(F)c1cc(Cn2c3ccccc3c3nc4ccccc4nc32)cc(C(F)(F)F)c1 | 2.4* | -1 | -3 | 4
Cc1ccc(-c2noc(-c3ccc(O)cc3)n2)cc1 | 1 | -9 | 3 | 74*
Cc1ccc(C)c(OCC(=O)NNC(=O)c2ccccn2)c1 | -1 | 3 | 3 | 37*
COc1ccccc1N1CCN(C(=O)c2ncoc2-c2ccccc2C(F)(F)F)CC1 | 0 | 0 | -17 | 51*
CCOc1ccc(/C(O)=C2\C(=O)C(=O)N(Cc3cccnc3)C2c2ccc(F)cc2)cc1 (stereo not drawn) | 0 | 2 | -1 | -8
COc1cc(Br)cc(/C=N/NC(=O)c2cccc(Br)c2)c1O | 0 | -1 | -13 | 35*
